From PubChem BioAssay
Only a selection was taken, and hits are over-represented in it overall.
ST2 IL33 inh = inhibitors of human ST2 (IL1RL1) binding to IL-33, primary screen, biochemical, AlphaLISA. Interleukin-1 receptor-like 1 (Homo sapiens), Q01638. AlphaLISA ST2-Fc/biotin-IL-33 interaction, 1 h. inhibition, % for hits at 17 µM. hit rate 2.3% among 78,000; in the data active = inhibition above about 30%
Target sequence (Q01638 whole entry, looked up): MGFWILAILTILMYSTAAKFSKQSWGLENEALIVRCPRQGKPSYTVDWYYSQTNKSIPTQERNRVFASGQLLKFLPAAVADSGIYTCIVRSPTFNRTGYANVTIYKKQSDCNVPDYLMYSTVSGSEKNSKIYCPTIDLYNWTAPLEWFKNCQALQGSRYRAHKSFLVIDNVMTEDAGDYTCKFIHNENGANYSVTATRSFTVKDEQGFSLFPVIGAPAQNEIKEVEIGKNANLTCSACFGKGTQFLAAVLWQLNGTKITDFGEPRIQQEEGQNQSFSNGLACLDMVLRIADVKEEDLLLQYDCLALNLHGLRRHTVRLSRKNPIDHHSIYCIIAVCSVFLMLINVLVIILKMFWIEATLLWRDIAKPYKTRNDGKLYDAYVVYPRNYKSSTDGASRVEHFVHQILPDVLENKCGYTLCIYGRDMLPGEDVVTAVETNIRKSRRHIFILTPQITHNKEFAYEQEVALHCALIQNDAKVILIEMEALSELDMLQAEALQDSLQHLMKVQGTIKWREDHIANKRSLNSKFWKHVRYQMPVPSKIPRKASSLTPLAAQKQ
Numbers stand for hits; ! = not active in a repeat.

How did Cc1cc([N+](=O)[O-])nn1CCCC(=O)Nc1cc(Br)ccc1O do in these assays?
ST2 IL33 inh: inactive

Results for CNc1nc2c(C)cccn2c(=O)c1C=Nc1ccc(Cl)cc1 ?
ST2 IL33 inh: inactive

Results for Cc1ccc2[nH]c(C(=O)NCC3(Cn4ccnc4C)CC3)c(C)c2c1 ?
ST2 IL33 inh: inactive

What do the screens show for `Cc1oc(-c2cccs2)nc1CN1CCCC(C(=O)NC2CCCc3ccccc32)C1` (stereo not drawn)?
ST2 IL33 inh: inactive

What do the screens show for `CCc1cc(CN(C)CC2=CC[C@H]3C[C@@H]2C3(C)C)on1`?
ST2 IL33 inh: inactive

Results for CSCCC(NC(=O)C1CCC(C)CC1)C(=O)Nc1ccncc1 (stereo not drawn) ?
ST2 IL33 inh: inactive

Results for CC1CCCC(N2CCC(N3CCCCC3)CC2)C1 (stereo not drawn) ?
ST2 IL33 inh: inactive

What do the screens show for `CCCN(Cc1ccc(OC)cc1)C(=O)c1cc(C(F)(F)F)nn1C`?
ST2 IL33 inh: inactive

Results for CN(C)c1oc(COc2ccc(Cl)cc2Cl)nc1S(=O)(=O)c1ccccc1 ?
ST2 IL33 inh: 36%

How did Cc1nc2c(ccc3nc(NC(=O)c4ccc(OC(C)C)cc4)sc32)s1 do in these assays?
ST2 IL33 inh: inactive

Results for Cc1c(Cl)cccc1NC(=O)CN1CCN(Cc2ccccc2Cl)S1(=O)=O ?
ST2 IL33 inh: inactive

How did CC(=O)Nc1ccc2nc(CN3CCN(Cc4ccccc4C)C(CCO)C3)ccc2c1 (stereo not drawn) do in these assays?
ST2 IL33 inh: inactive

Results for CCOc1ccc(C(=O)N2CCC(n3nc(C)cc3C)C2)o1 (stereo not drawn) ?
ST2 IL33 inh: inactive

How did C(=C\c1cnc2n[nH]nc2c1)/c1ccccc1 do in these assays?
ST2 IL33 inh: inactive

Results for O=C(c1ccc2c(c1)OCO2)C1CCCN(Cc2nc(-c3ccccc3)cs2)C1 (stereo not drawn) ?
ST2 IL33 inh: inactive

How did O=c1/c(=C/c2ccccc2F)sc2nc3ccccc3n12 do in these assays?
ST2 IL33 inh: inactive

Results for COc1ccc(CC(=O)NCC2CCCN(Cc3cc4ccccc4o3)C2)cc1 (stereo not drawn) ?
ST2 IL33 inh: inactive

What do the screens show for `CC(C)(NC(=O)c1cccs1)C(=O)NCC(O)c1ccccc1` (stereo not drawn)?
ST2 IL33 inh: inactive

Results for COc1ccccc1OCCCSC#N ?
ST2 IL33 inh: inactive

How did Cc1ccc2nc(SCC(=O)c3ccc4c(c3)OCO4)[nH]c2c1 do in these assays?
ST2 IL33 inh: inactive

Results for COc1ccc(C2CC(=O)C3=C(C2)Nc2ccccc2NC3c2ccc(C)o2)cc1 (stereo not drawn) ?
ST2 IL33 inh: inactive

What do the screens show for `Nc1ccccc1-c1nnc(SCc2ccc(Cl)cc2)[nH]c1=O`?
ST2 IL33 inh: inactive

How did COc1cc(CN2CCN(c3ccccc3C)CC2)c([N+](=O)[O-])cc1OC do in these assays?
ST2 IL33 inh: inactive

What do the screens show for `CSc1cccc(NC(=O)CN2N=NC3C(=O)N(c4ccc(F)cc4)C(=O)C32)c1` (stereo not drawn)?
ST2 IL33 inh: inactive

How did O=C(CC[C@@H]1CNC(=O)[C@@H]2C[C@H](NC(=O)Nc3ccc(F)cc3F)CN12)NCc1ccc(F)cc1 do in these assays?
ST2 IL33 inh: 71%

Results for COc1cccc2cc(C(=O)NC(C)=O)c(=Nc3ccccc3F)oc12 ?
ST2 IL33 inh: 33%

Results for CSc1nnnn1-c1ccccc1 ?
ST2 IL33 inh: inactive

How did CC1CCC(NC(=O)C(NS(=O)(=O)c2ccc3c(c2)oc(=O)n3C)C(C)C)CC1 (stereo not drawn) do in these assays?
ST2 IL33 inh: inactive

How did Cc1ccc(S(=O)(=O)N2CCN(c3ccccc3)CC2)cc1[N+](=O)[O-] do in these assays?
ST2 IL33 inh: 40%

What do the screens show for `Cc1ccccc1-c1noc(CCC(=O)N(C)Cc2n[nH]c3c2CCC3)n1`?
ST2 IL33 inh: inactive

How did Cn1c(=O)c2c(nc(NCCO)n2Cc2ccc(Cl)cc2Cl)n(C)c1=O do in these assays?
ST2 IL33 inh: inactive

How did Cc1[nH]nc(SCC(=O)Nc2ccc(Br)cc2)c1[N+](=O)[O-] do in these assays?
ST2 IL33 inh: inactive

What do the screens show for `CCCCCN=Cc1sc2ccc(OCC)cc2c1O`?
ST2 IL33 inh: 33%

Results for CCOC(=O)N1CCN(C(=O)c2ccc(N3CCC(NCCc4ccncc4)CC3)cc2)CC1 ?
ST2 IL33 inh: inactive

How did CC1NC(=O)NC1CCCCC(=O)O (stereo not drawn) do in these assays?
ST2 IL33 inh: 46.0%

What do the screens show for `Cn1c2c(c(=O)n(C)c1=O)C(c1ccccc1)C1=C(N2)c2ccccc2C1=O` (stereo not drawn)?
ST2 IL33 inh: inactive

Results for CCCC(=O)Nc1ccc(Nc2nc(C)cc(Nc3ccc(OC)cc3)n2)cc1 ?
ST2 IL33 inh: inactive

How did CCC(=O)Nc1cccc(C(=O)N2CCCC2c2ccccn2)c1 (stereo not drawn) do in these assays?
ST2 IL33 inh: inactive

How did CCN(CC)C(=O)Cc1cn(C)c2ccccc12 do in these assays?
ST2 IL33 inh: inactive

How did Cc1ccccc1NC1=C(N)C(=O)c2ccccc2C1=O do in these assays?
ST2 IL33 inh: 87%

How did COc1ccc(C2C(C(=O)Nc3ccccn3)c3cc(OC)c(OC)cc3C(=O)N2C)cc1OC (stereo not drawn) do in these assays?
ST2 IL33 inh: inactive

What do the screens show for `O=C(NCCn1cc(SCC(=O)N2CCc3ccccc32)c2ccccc21)c1ccccc1F`?
ST2 IL33 inh: inactive

What do the screens show for `CCN1C(=O)N(CCCc2cccnc2)C(=O)C12CCN(Cc1ccc3c(c1)CCO3)CC2`?
ST2 IL33 inh: inactive

What do the screens show for `Cc1cccc(C(C(=O)N(C)Cc2snnc2C)N(C)C)c1` (stereo not drawn)?
ST2 IL33 inh: inactive

Results for COc1ccccc1NC(=O)c1ccc(OC)c(OC)c1 ?
ST2 IL33 inh: inactive

Results for CC(=O)Nc1cccc(NC(=O)c2ccc(-c3ccccc3)cc2)c1 ?
ST2 IL33 inh: inactive

What do the screens show for `CC1=C(C#N)c2nc(N)c(C#N)c(C)c2/C1=C\c1cccc([N+](=O)[O-])c1`?
ST2 IL33 inh: inactive

Results for O=[N+]([O-])c1ccccc1S(=O)(=O)NCc1cccnc1 ?
ST2 IL33 inh: inactive

What do the screens show for `O=C(c1ccccc1)N1CCC(C(=O)N2CCN(Cc3ccccc3)CC2)CC1`?
ST2 IL33 inh: inactive

How did O=S(=O)(Nc1ccccn1)c1ccc(N=Cc2cccc(Br)c2)cc1 do in these assays?
ST2 IL33 inh: inactive

How did COc1ccc2cc3cc(C(=O)NCc4ccc(F)cc4)sc3nc2c1 do in these assays?
ST2 IL33 inh: 31%

What do the screens show for `CCNC(=O)O[C@@H]1CO[C@H]2[C@@H]1OC[C@@H]2NC(=O)Nc1ccc(C(C)C)cc1`?
ST2 IL33 inh: inactive

How did N#C/C(=C\c1cccc(F)c1)c1nc2ccccc2[nH]1 do in these assays?
ST2 IL33 inh: inactive

What do the screens show for `COc1cc(OC)cc(N2C(=O)[C@@H]3C[C@@H](NC(=O)c4cccn4C)CCN3C2=O)c1`?
ST2 IL33 inh: inactive

What do the screens show for `O=C(Nc1ccc(Br)cn1)c1cccnc1`?
ST2 IL33 inh: inactive

What do the screens show for `O=C(c1ccccc1F)n1cnc2ccccc21`?
ST2 IL33 inh: inactive

What do the screens show for `O=C(Nc1ccc(O)c(-c2nc3ccccc3o2)c1)c1cccc(Cl)c1Cl`?
ST2 IL33 inh: inactive

How did Cc1ccccc1OCCCC(=O)NC1CCCC1 do in these assays?
ST2 IL33 inh: inactive

What do the screens show for `O=C(CN1CCC(c2ccccc2)CC1)NC1CCCN(c2ncccn2)C1` (stereo not drawn)?
ST2 IL33 inh: inactive

What do the screens show for `CC[C@H]1CN(C(=O)c2ccc(C)cc2C)CC[C@@]1(C)O`?
ST2 IL33 inh: 31%

Results for Cc1ccc(-c2ccc3nc(CO)[nH]c3c2)c2cccnc12 ?
ST2 IL33 inh: inactive

What do the screens show for `Cc1cccc2oc(-c3cccc(N=Cc4cccc([N+](=O)[O-])c4O)c3)nc12`?
ST2 IL33 inh: inactive
